The record followed here is PubChem BioAssay (NCI).

A short description of assay [1]: NCI Yeast Anticancer Drug Screen. Data for the rad50 strain (AID 155).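 Further: 0% = growth of vehicle-only cultures of the same strain.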 To be noted: S. cerevisiae rad50 strain growth inhibition; at 50.0 µM; hits give high values. The method in brief: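 Yeast carrying a defined DNA repair defect were exposed to test compounds, and growth was compared with vehicle-treated controls to give percent inhibition.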
The nature of assay [2]: NCI Yeast Anticancer Drug Screen. Data for the mec2-1 strain (AID 157). To be noted: S. cerevisiae mec2-1 strain, at 50.0 µM, hits give high values. The method in brief:
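Readout is yeast growth inhibition, normalised to vehicle-treated controls, in the mec2-1 strain exposed to compound.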

Assay [3] is described as follows: NCI Yeast Anticancer Drug Screen. Data for the sgs1 mgt1 strain (AID 161).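 Further: 0% = growth of cultures given vehicle only.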 The following applies: S. cerevisiae sgs1 mgt1 strain, at 50.0 µM, hits give high values. The gist of the method: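 Growth of a repair-deficient yeast mutant was monitored after compound treatment and expressed as inhibition relative to vehicle-treated cultures.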
Assay [4] in a line: NCI Yeast Anticancer Drug Screen. Data for the cln2 rad14 strain (AID 165).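 Further: 0% = growth equal to vehicle treated cultures.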 To be noted: S. cerevisiae cln2 rad14 strain, at 50.0 µM, hits give high values. The method in brief:
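Relative to vehicle controls, growth inhibition of compound-treated cln2 rad14 yeast was recorded.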

Assay [5] in a line: NCI Yeast Anticancer Drug Screen. Data for the bub3 strain (AID 167). To be noted: S. cerevisiae bub3 mutant strain, at 50.0 µM, hits give high values. The gist of the method: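 Compounds were applied to a genetically altered yeast strain carrying a cell-cycle control defect. Growth inhibition was scored against vehicle-treated controls.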
Assay [6] can be described thus: NCI Yeast Anticancer Drug Screen. Data for the mlh1 rad18 strain (AID 175). To be noted: S. cerevisiae mlh1 rad18 strain growth inhibition; at 50.0 µM; hits give high values. The method in brief:
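Test agents were incubated with a yeast strain of defined genotype (DNA damage repair defect). Inhibition of growth was derived by comparison with vehicle-exposed cultures.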

About 79,000 compounds went through this panel and 15% of them were active in at least one assay; those are over-represented in the sample as a whole. Values without a mark were called inactive. Activity calls are given as the source filed them. No stated cut-off is given here; in the data, active means growth inhibition above about 70%; inactive means the rest.

As to `Cc1cc(Br)ccc1N=c1scc(-c2ccc(Cl)cc2)n1C`, the growth inhibition in assay [1] is -22.2%; in assay [2], -27.6%; in assay [3] it was 4.45%; in assay [4] it was 0.1%; in assay [5], 16.1%; in assay [6], 15.1%.
In the case of `CC(C)(Cc1ccc([N+](=O)[O-])cc1)[N+](=O)[O-]`, the growth inhibition is 7.95% in assay [1]; 11.3% in assay [2]; 4.3% in assay [3]; -7.55% in assay [4]; 12.4% in assay [5]; -0.05% in assay [6].
On to `Cc1cc2ncn(CO)c2cc1C`, for which the growth inhibition is -4.5% in assay [1]; -0.2% in assay [2]; 18.8% in assay [3]; -7.4% in assay [4]; 20% in assay [5]; 0.75% in assay [6].
As to `CC1(C)CC(C)(C)[P+]1(C)c1ccccc1`, the growth inhibition is -0.35% in assay [1]; 16.4% in assay [2]; 12.8% in assay [3]; -3.45% in assay [4]; 15.6% in assay [5]; 10.1% in assay [6].
For `O=C1OC(c2ccccc2)=C/C1=C/c1ccc(Cl)cc1`, the growth inhibition in assay [1] is -1.2%; in assay [2] it was -17.6%; in assay [3], -6.65%; in assay [4], -6.2%; in assay [5], -7.3%; in assay [6], -8.3%.
For `Cc1ccc2nc(C)cc(N=[N+]=[N-])c2c1`, the growth inhibition in assay [1] is -35.6%; in assay [2], -21.8%; in assay [3], -17.1%; in assay [4] it was -58.9%; in assay [5] it was -2.2%; in assay [6], -11.5%.
For `COc1cc(C(C)=O)cc(OCc2ccccc2)c1OC`, the growth inhibition in assay [1] is -2.85%; in assay [2], 15.7%; in assay [3] it was 18.2%; in assay [4] it was -13.1%; in assay [5], 15.4%; in assay [6], 7.25%.
As for `CC(=O)Nc1nc(C)c(CC/C=C/c2ccc([N+](=O)[O-])cc2)c(=O)[nH]1`, the growth inhibition in assay [1] is 4.75%; in assay [2], 32.6%; in assay [3] it was -3.8%; in assay [4], 2.95%; in assay [5], -8.15%; in assay [6] it was -6.1%.
Consider `O=C(O)c1cc(C2CCCC2)nc2ccccc12`, for which the growth inhibition in assay [1] is 4.6%; in assay [2], 17%; in assay [3], -5.25%; in assay [4] it was -6%; in assay [5] it was -13.2%; in assay [6] it was 6.85%.
`Cc1ccc(N(C(=O)CC(=O)NN)C(=O)c2ccccc2Cl)cc1`: the growth inhibition in assay [1] was -12.4%; in assay [2], -13.6%; in assay [3], -8.25%; in assay [4], 27%; in assay [5], 4%; in assay [6], -5.9%.
For `CCOC(=O)N(CCCl)C(=O)C(C)C`, the growth inhibition is -21.6% in assay [1]; -39.1% in assay [2]; -10.6% in assay [3]; 24.8% in assay [4]; -25.2% in assay [5]; -11.1% in assay [6].
For `Cc1ccc(N2CCN(c3ccc(C)cc3)C2=C2N(c3ccc(C)cc3)CCN2c2ccc(C)cc2)cc1`, the growth inhibition in assay [1] was 78.5% (active); in assay [2] it was 20.4%; in assay [3], 56.5%; in assay [4] it was 34.1%; in assay [5], 37.1%; in assay [6], 19.6%.
`NC(=O)Nc1cccc(C(=O)O)c1C(=O)O`: the growth inhibition in assay [1] was -29.4%; in assay [2], -13.2%; in assay [3] it was -18.1%; in assay [4], -33.6%; in assay [5], -13.1%; in assay [6], -28.4%.
As to `CC(C)(C)C1CCC(=NO)CC1` (stereo not given), the growth inhibition is 23.1% in assay [1]; 16.1% in assay [2]; 16.5% in assay [3]; 18.3% in assay [4]; 14.3% in assay [5]; 23.8% in assay [6].
With `CCOC(=O)NC(N)=O`, the growth inhibition was 11.3% in assay [1]; -1.45% in assay [2]; 14.2% in assay [3]; -8.1% in assay [4]; 0.4% in assay [5]; 6.85% in assay [6].
`COc1cc2c(oc(=O)c3cc4cc([Si](C)(C)C)oc4c(OC)c32)c2cccc(O)c12`: the growth inhibition was -0.5% in assay [1]; -27.4% in assay [2]; -26.6% in assay [3]; -23.2% in assay [4]; 6.9% in assay [5]; -8.25% in assay [6].
On to `O=[N+]([O-])c1ccc(NC(c2ccccc2)c2ccc3cccnc3c2O)cc1` (stereo not given), for which the growth inhibition in assay [1] is -6.35%; in assay [2], -20.1%; in assay [3], 0.2%; in assay [4], -15.3%; in assay [5] it was -2.75%; in assay [6], -10.3%.
For `c1ccc([P+](CC[P+](c2ccccc2)(c2ccccc2)c2ccccc2)(c2ccccc2)c2ccccc2)cc1`, the growth inhibition was -11.7% in assay [1]; -15.6% in assay [2]; -1.45% in assay [3]; -31.8% in assay [4]; -12.4% in assay [5]; -16.4% in assay [6].
Take `O/N=C(/CC(O)(c1ccccc1)c1ccccc1)c1ccccc1`: the growth inhibition was 22.6% in assay [1]; -6.8% in assay [2]; 7.8% in assay [3]; -15.4% in assay [4]; -17.9% in assay [5]; 27.4% in assay [6].
Consider `CCCCCC[C@H](C/C=C\CCCCCCCC(=O)OCCCC)OC(C)=O`, for which the growth inhibition in assay [1] is -14.7%; in assay [2], 0.2%; in assay [3], -10.2%; in assay [4], -14.2%; in assay [5] it was -29.4%; in assay [6] it was -8.8%.
